# Screening results: PubChem BioAssay, National Center for Advancing Translational Sciences (NCATS)
# TRHR agonist – agonists of human TRH receptor. P34981. TRHR cells, calcium flux fluo-8, FDSS agonist mode. activation, % at 2 µM. actives 0.18% (n = 360,000); also: 0% is about no effect
#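 Agonist-mode FDSS calcium read (Ex 480/Em 530, 1 s cycles) in 1536-well TRHR cells with fluo-8 dye, after 10-cycle baseline and 23 nL compound addition; TRH at EC20 (10 nM final) added afterwards for the enhancer phase.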
# D1 antagonist – human D1 dopamine receptor antagonism; P21728; HEK293 TREx D1 cells, calcium flux, dopamine EC80; stronger effect = lower value; activity change, negative = inhibition, % at 10 µM; actives 3.2% (n = 360,000); in the data active = activity change below about -30%; also: % is scaled to controls: 0 for no effect and ±100 for the full control effect
# Target sequence (P21728 whole entry, looked up): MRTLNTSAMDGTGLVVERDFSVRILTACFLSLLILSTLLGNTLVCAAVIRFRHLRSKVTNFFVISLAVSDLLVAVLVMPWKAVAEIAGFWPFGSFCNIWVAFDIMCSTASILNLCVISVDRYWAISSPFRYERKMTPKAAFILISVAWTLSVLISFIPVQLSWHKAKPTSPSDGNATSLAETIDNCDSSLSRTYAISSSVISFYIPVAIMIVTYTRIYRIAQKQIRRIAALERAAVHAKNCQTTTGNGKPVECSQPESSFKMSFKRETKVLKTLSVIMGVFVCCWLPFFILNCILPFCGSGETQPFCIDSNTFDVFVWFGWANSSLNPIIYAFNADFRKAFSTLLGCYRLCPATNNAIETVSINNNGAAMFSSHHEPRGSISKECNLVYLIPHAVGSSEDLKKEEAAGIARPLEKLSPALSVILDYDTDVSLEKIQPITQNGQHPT
#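 HEK293 T-REx cells expressing inducible, force-coupled D1 receptor; no-wash Ca dye, 30–90 min RT. Cmpd → 180 s read at 1 Hz → EC80 DA → 180 s read.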
# D1 potentiator – potentiators of human D1 dopamine receptor; P21728; HEK293 TREx D1 cells, calcium flux, dopamine EC20 potentiation; potentiation, % at 10 µM; actives 0.036% (n = 360,000); AID 504651; in the data active = potentiation above about 30%; also: 0% is about no effect
# D1 ag – activates the human D1 dopamine receptor; P21728; activation, % at 2 µM; HEK293 T-REx D1 cells, calcium flux, agonist mode; actives 1% (n = 360,000); also: 0% is about no effect
#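 Inducible HEK293 T-REx D1 cells, force-coupled to calcium signalling, were plated at 4000 cells/well with tetracycline and held overnight at 30 C. After no-wash calcium dye loading, compound-evoked calcium rise over 180 s flagged agonists.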
# Glioma ERSR ind – ER stress response induction in glioma; U87-MG GRP78 promoter luciferase reporter, 16 h; Potency, µM, for inactives: at the highest dose activation, usual class: activators; actives 0.02% (n = 420,000); active = well fitted activation curve with a large enough effect; inconclusive = small, poorly fitted or top-dose-only effect; inactive = no such curve, though single readings can be large or run the other way; also: potency is read from the fitted curve at half-maximal effect; series mostly up to about 76 µM; % of control where 0% means no effect; nearly all actives have a fitted effect of over 35% in size
#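 Stably transfected U87-MG human glioma cells carrying a GRP78-based luminescent sensor were seeded at 1000 cells/well, pin-dosed with compounds and incubated 16 h. Luciferase reagent was then added, and end-point luminescence was read after 10 min at room temperature.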
# TRHR enhancer – TRH receptor (human) allosteric enhancement; P34981; TRHR cells, fluo-8 calcium fluorescence, EC20 TRH enhancement; enhancement, % at 2 µM; actives 0.66% (n = 360,000); AID 493056; in the data active = enhancement above about 30%; also: 0% is about no effect
#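 Enhancer read-out: after compound pinning and an initial kinetic agonist-mode read, an EC20 of TRH (10 nM final) was injected and fluo-8 calcium signal (Ex 480/Em 530) followed at 1 s/cycle for 100 cycles in TRHR-expressing cells.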
# Numbers without * were called inactive; ? = inconclusive; . = no result shown; ! = not confirmed by another sample. An excerpt weighted towards active compounds, which were near 4% of everything screened. Rule as the data show it, unless noted: active = activation above about 30%; inactive = the rest.
SMILES,TRHR agonist,D1 antagonist,D1 potentiator,D1 ag,Glioma ERSR ind,TRHR enhancer
COc1ccc(-c2nn(-c3ccccc3)cc2C(=O)NC(=S)N2CCOCC2)cc1OC,-1,-39*,1,0,2%,16
Cc1ccccc1OC(C)C(=O)N1CCC(Cc2ccccc2)CC1 (stereo not given),0,-47*,-2,13,4%,-5
CCCCCCn1c(O)c(/C=C2\C=NN=C2c2ccccc2)sc1=S,-1,11,0,3,-3%,33*
COc1cccc([C@@H]2Oc3ccc(OC)cc3/C(=N/O[C@@H](C)CN3CCCCc4nc(C)c(C)cc43)[C@@H]2O)c1,.,.,.,.,-3%,.
COc1ccc([N+](=O)[O-])cc1/C=N/NC(=O)CNC(=O)C(c1ccccc1)c1ccccc1,-1,-32*,-8,2,-5%,-5
CCOCC(=O)Nc1nnc(C2CCCCC2)s1,0,-36*,-7,-2,-3%,2
O=[N+]([O-])c1ccc(Cl)c(S(=O)(=O)/N=C(/Sc2ccc(Br)cc2)c2ccccc2)c1,.,.,.,.,-3%,.
CC1CCCC(NC(=O)COC(=O)c2ccccc2Sc2ccccc2C#N)C1C (stereo not given),0,1,-4,3,-3%,30*
COc1ccc(C(=O)NC2CC2)cc1OC1CCN(Cc2ccccc2F)CC1,-1,-53*,-4,2,-6%,-1
COc1ccc2cc(CN(CC3CCCO3)C(=S)Nc3ccccc3)c(=O)[nH]c2c1 (stereo not given),0,-8,-4,2,-3%,-10
CC(=O)Nc1cccc(C(=O)OCc2ccc(C(=O)Oc3ccc(Cl)cc3)cc2)c1,3,-32*,-7,9,-4%,3
COc1ccc(Cc2nnc(NC(=O)CSc3ccc(Cl)cc3)s2)cc1OC,3,64,2,98*,.,29
CCOC(=O)c1sc(NC(=O)/C=C/c2ccc(OCC)cc2)c(C(=O)OCC)c1C,0,-7,-2,4,-2%,0
O=C(/C=C/c1ccc2c(c1)OCO2)c1cccnc1,1,-9,1,0,1%,2
CCCOc1ccc(NC(=O)CC2C(=O)N(c3ccc(Cl)cc3)C(=O)N2CCc2ccncc2)cc1 (stereo not given),2,-35*,-3,27,-2%,-5
Cc1ccc(-n2c(C)cc(C=C(C#N)C#N)c2C)cc1,0,-46*,-4,7,0%,-10
Cc1c(C(=O)N(C)C)sc2nc(-c3ccccn3)[nH]c(=O)c12,0,-4,-2,2,-2%,9
O=C(COC(=O)Cc1cccc(F)c1)NCCc1ccccc1,-1,-68*,-4,1,-3%,-5
CC/C=C(/C(=O)N[C@@H]1C(=O)N2C(C(=O)OCOC(=O)C(C)(C)C)=C(COC(N)=O)CS[C@H]12)c1csc(N)n1,.,.,.,.,-2%,.
Cc1cccc(CNC(=O)c2cnn(-c3nccc(-c4ccccc4C(F)(F)F)n3)c2C)n1,.,.,.,.,-4%,.
O=[N+]([O-])c1ccc(/C=N/Nc2nc(N3CCCC3)nc(N3CCCC3)n2)o1,0,-13,-1,1,-1%,-1
O=C(Nc1ccccc1)c1ccc(Cl)c(S(=O)(=O)Nc2ccccc2)c1,-1,7,-5,0,0%,-9
CO[C@@H]1[C@@H](OC2OC(C)C(OC3CC(C)(O)C(OC(=O)CC(C)C)C(C)O3)C(N(C)C)C2O)[C@@H](CC=O)C[C@@H](C)C(=O)/C=C\C2O[C@H]2C[C@@H](C)OC(=O)C[C@H]1OC(C)=O (stereo not given in full),.,.,.,.,-4%,.
Cc1ccc(N(CC(=O)Nc2ccc(Br)c(C)c2)S(=O)(=O)c2cccs2)cc1,1,-52*,-3,3,-3%,0
CC(C)n1cc(CN2CCCC(CNS(=O)(=O)c3cccc4cccnc34)C2)cn1 (stereo not given),1,-49*,-10,1,-6%,4
SMILES,TRHR agonist,D1 antagonist,D1 potentiator,D1 ag,Glioma ERSR ind,TRHR enhancer
COc1ccc(N2CCN(CCCNC(=O)Nc3ccccc3Cl)CC2)cc1,-1,-6,-4,12,1%,-1
COc1cccc(-c2ccc3c(N)c(C(=O)Nc4cc(C(F)(F)F)ccc4OC)sc3n2)c1,-1,-35*,-1,4,-4%,0
COc1cc2nc(N3CCCN(C)CC3)nc(OC3CCN(C)CC3)c2cc1OC,.,.,.,.,-5%,.
CCOC(=O)C(Cc1ccc(O)cc1)NC(=O)CCc1c[nH]c2ccccc12 (stereo not given),3,-16,-3,37*,?,7
C=C1C=C(C(F)F)n2ncc(C(=O)Nc3ccc(N(CC)CC)cc3)c2N1,.,.,.,.,-4%,.
COC(=O)c1ccc(C(=O)OC)c(NC(=O)CSCc2ccc(Br)cc2)c1,1,-42*,-3,33*,-4%,7
Cc1cccc(OCC(=O)Nc2ccc3c4c(cccc24)CC3)c1C,0,-47*,2,3,0%,23
COc1ccc(Cl)cc1NC(=O)CN(C)C(=O)c1cc2c(s1)CCCC2,0,-38*,-5,6,-1%,2
COC(=O)Cn1c(=O)n(CCc2ccccc2)c(=O)c2c3c(sc21)CCCC3,1,-4,-6,2,-5%,13
CNc1ccc(C=C2c3ccccc3-c3ccccc32)cc1,.,.,.,.,-3%,.
CCC(=O)Oc1ccc2ccccc2c1CNC(=O)c1ccccc1,-2,-40*,5,2,-1%,6
N=C(N)S/C=C\C(=O)O,.,.,.,.,-3%,.
CC(C)(C)c1ccc(C(=O)CS(=O)(=O)c2ccccc2)cc1,1,-38*,-6,6,0%,-1
N#C/C(=C(/O)COC(=O)c1ccccc1O)c1nc2ccccc2s1,3,-13,-8,24,1%,1
O=C(Cc1ccccc1)N1CCN=C1SCc1cccc([N+](=O)[O-])c1,0,-23,-4,0,-6%,31*
Cc1cccc(NC(=O)CN2C(=O)N/C(=C/c3cc(C)n(C(C)C)c3C)C2=O)c1,-1,0,-1,3,-2%,12
CCN1C(=O)C(Cc2nc3ccccc3c(=O)n2-c2ccccc2)c2ccccc21 (stereo not given),0,-54*,-1,2,-2%,6
CNC(=O)c1c(NC(=O)c2ccc(S(=O)(=O)N3CC(C)OC(C)C3)cc2)sc2c1CCN(C(C)C)C2 (stereo not given),2,13,-5,6,-1%,5
CC(OC(=O)CN1C(=O)NC2(CCCC2)C1=O)C(=O)Nc1cccc(Cl)c1Cl (stereo not given),1,-51*,-11,1,-4%,2
CCNC(=O)NC(=O)c1csc([N+](=O)[O-])c1,1,0,-4,1,-3%,3
CCS(=O)(=O)c1nc(S(=O)(=O)c2ccc(C)cc2)c(NCc2ccccc2Cl)s1,2,-7,-3,8,-4%,4
CCOC(=O)c1nc(-c2ccccc2)oc1N(C)C,0,-11,-3,0,0%,30*
O=C(O)CC(CNS(=O)(=O)c1ccccc1)c1ccccc1 (stereo not given),1,-33*,-8,-1,-1%,-5
